Compounds without any hit were thinned out: in the full panel of roughly 83,000, 20% have a hit.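 Activity criterion: percent growth below 10, measured after cells in 96-well plates were exposed to a single compound concentration for 48 hours.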 A number with no mark means an inactive call. Calls of active or inactive are those of the source.
Tested on: KM12 colon
Assay: NCI-60 one-dose screen, 48 h (100 = growth as untreated, 0 = no growth, -100 = all killed)
Details: 10 µM unless noted

| Structure (SMILES) | growth |
| --- | --- |
| COc1cccc(-c2nc3sccn3c2-c2ccnc(NCCCNS(=O)(=O)c3c(Cl)cccc3Cl)c2)c1 | 68.2% |
| CC1=NN(c2nc(-c3ccc(Cl)cc3)c(C#N)c(N3CCOCC3)n2)C(=O)C1 | 99.7% |
| Cc1nc2c3c(-c4ccccc4)c(-c4ccccc4)oc3ncn2n1 | 99.3% |
| C=CC(=O)Nc1cccc(-c2nc(SC)nc(NCc3ccccc3)c2C#N)c1 | 89.2% |
| N#Cc1c(N)n(CCNC(=O)c2ccccc2)c2nc3ccccc3nc12 | 114% |
| C=C(C)[C@@H]1CC[C@]2(C(=O)OC)CC[C@]3(C)[C@H](CC[C@@H]4[C@@]5(C)C/C(=C/c6cccc(I)c6)C(=O)C(C)(C)[C@@H]5CC[C@]43C)[C@@H]12 | 101% |
| Cc1c(/C=C/[N+](=O)[O-])ccc2c1[nH]c1ccccc12 | 52.4% |
| COc1cc(/C=C/c2cc(O)c3cc(C(C)=O)c(=O)oc3c2)cc2c1O[C@]1(C)CC[C@@H](O)C(C)(C)[C@H]1C2 | 57.6% |
| CCCOc1ccc2nc(NC(=O)OC)[nH]c2c1 | 5.74% (active) |
| COc1cc(/C=C/C(=O)c2ccc(O)c(CN3CCN(c4cc5c(cc4F)c(=O)c(C(=O)O)cn5C4CC4)CC3)c2)cc(OC)c1OC | 72% |
| C=CCSSc1ncnc2c1ncn2C1OC(CO)C(O)C1O (centres undefined) | 37.1% |
| COc1cc2nc(N3CCCC3)nc(NCc3ccccc3)c2cc1OC | 96.3% |
| CC[C@H]1OC(=O)[C@H](C)[C@@H](O[C@H]2C[C@@](C)(OC)[C@@H](O)[C@H](C)O2)[C@H](C)[C@@H](O[C@@H]2O[C@H](C)C[C@H](N(C)C)[C@H]2O)[C@](C)(O)C[C@H](C)CN(C)[C@H](C)[C@@H](O)[C@]1(C)O | 95.4% |
| CSc1nc(NCCN2CCOCC2)c(C#N)c(-c2cccc([N+](=O)[O-])c2)n1 | 98.7% |
| CC(C)c1c(C(=O)c2ccccc2)c(-c2ccccc2)c(-c2ccc(F)cc2)n1CC[C@@H](O)C[C@@H](O)CC(=O)O | 91% |
| N#CCCN=Nc1c(O)[nH]c2ccc([N+](=O)[O-])cc12 | 101% |
| CC[C@@H]1O[C@H](O[C@@H](c2cnc[nH]2)[C@H](NC(=O)c2nc([C@H](CC(N)=O)NC[C@@H](N)C(N)=O)nc(N)c2C)C(=O)N[C@H](C)[C@H](O)[C@H](C)C(=O)N[C@@H](C(=O)NCCc2nc(-c3nc(C(=O)NCCCCN=C(N)N)cs3)cs2)[C@@H](C)O)[C@H](O[C@@H]2O[C@H](CO)[C@H](O)[C@H](OC(N)=O)[C@@H]2O)[C@H](C)[C@@H]1C | 57.9% |
| COc1cc2nc(N3CCCC3)nc(Nc3ccccc3)c2cc1OC | 33% |
| Nc1nc2ncc(CCNc3ccc(C(=O)O)cc3)nc2c(=O)[nH]1 | 111% |
| CCCN1CCN(c2ccc3nc(-c4ccc5nc(-c6ccc(OCC)cc6)[nH]c5c4)[nH]c3c2)CC1 | 42.8% |

| Structure (SMILES) | growth |
| --- | --- |
| COc1ccc(Nc2nc(SC)nc(-c3cccc([N+](=O)[O-])c3)c2C#N)cc1 | 97.7% |
| O=C1CC(=NCC(=O)n2c(-c3ccccc3)nc3ccccc32)NN1 | 101% |
| CC(C)(O)c1cn(CCCCN2C(=O)C(=O)c3ccccc32)nn1 | 101% |
| CCCCCCCCCCCCC[N+](C)(C)Cc1ccccc1 | -93.6% (active) |
| COc1ccc(/C=C/C(=O)c2ccc(O)c(CN3CCN(c4cc5c(cc4F)c(=O)c(C(=O)O)cn5C4CC4)CC3)c2)cc1 | 24.8% |
| O=S(=O)(Nc1ccc(OC(F)F)cc1)c1ccc(-c2cnc(C3CC3)o2)cc1 | 74.1% |
| N#C/C(=C\c1ccc(-c2cc(C(F)(F)F)ccc2Cl)o1)c1nc(-c2ccco2)cs1 | 99.9% |
| O=C(O)c1ccc(N=CC(=O)c2ccc(-c3ccccc3)cc2)cc1 | 102% |
| COc1cccc(-c2nn(C(C)(C)C)cc2-c2ccnc(NCCCNS(=O)(=O)c3ccc(C)cc3)c2)c1 | 101% |
| CC(C)n1c(/C=C/[C@@H](O)C[C@@H](O)CC(=O)O)c(-c2ccc(F)cc2)c2ccccc21 | 87.5% |
| N#Cc1c(-c2ccc(Cl)cc2)nc(N/N=C/c2cccc(Br)c2)nc1N1CCOCC1 | 94.9% |
| COc1ccc(-c2nc3ccc(-c4nc5ccc(N6CCN(c7ccncc7)CC6)cc5[nH]4)cc3[nH]2)cc1OC | 92.8% |
| CSc1nc(NCc2ccccc2)c(C#N)c(-c2cccc([N+](=O)[O-])c2)n1 | 98.2% |
| O=C(/C=C/c1cccc(Cl)c1)c1ccc(O)c(CN2CCN(c3cc4c(cc3F)c(=O)c(C(=O)O)cn4C3CC3)CC2)c1 | 51.2% |
| CC1(C)CC[C@]2(C(=O)Nc3ccccn3)CC[C@]3(C)C(=CC[C@@H]4[C@@]5(C)C/C(=C/c6cccnc6)C(=O)C(C)(C)[C@@H]5CC[C@]43C)[C@H]2C1 | 40.1% |
| COC(=O)[C@]12CCC(C)(C)C[C@H]1[C@H]1C(=O)C[C@@H]3[C@@]4(C)c5c([nH]c6ccccc6c5=O)C(C)(C)[C@@H]4CC[C@@]3(C)[C@]1(C)CC2 | 72.9% |
| CC1=CC(=NN=c2cc(C)n([O-])c(C)c2)C=C(C)[N+]1=O | 95.3% |
| CCC(=O)c1ccc(Cl)s1 | 107% |
| Cn1c(=O)c2c(nc3n(-c4ccc(Cl)cc4Cl)c(Sc4nc(-c5ccccc5)c(C#N)c(=O)[nH]4)cn23)n(C)c1=O | 84.9% |

Reference: PubChem BioAssay (NCI)
